The record followed here is PubChem BioAssay (EPA / NIEHS).

The target in assay [1] is human Peroxisome Proliferator-activated Receptor alpha (PPARa), PPARA (gene 5465) (UniProt Q07869). Description: ATG_PPARa_TRANS: Attagene TRANS-FACTORIAL HepG2 Assay for human Peroxisome Proliferator-activated Receptor alpha (PPARa) (AID 2283001).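 On AC50: potency for gain of reporter signal over DMSO so agonist or activator.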 In a few lines: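 HepG2, transient MRTU transfection, 24 h treatment. RT-PCR → FAM labelling → capillary electrophoresis. Fit vs DMSO, positive direction.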

The target in assay [2] is human Peroxisome Proliferator-activated Receptor delta (PPARd), PPARD (gene 5467) (UniProt Q03181). Description: ATG_PPARd_TRANS: Attagene TRANS-FACTORIAL HepG2 Assay for human Peroxisome Proliferator-activated Receptor delta (PPARd) (AID 2283002). In a few lines: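 HepG2 cells transiently transfected with GAL4-UAS multiplexed reporter units driven by exogenous chimeric NR-GAL4 proteins; 24 h compound exposure. Reporter mRNA measured by RT-PCR, 6-FAM primer extension, HpaI digestion and capillary electrophoresis; gain of signal fitted relative to DMSO.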

Assay [3] addresses Nuclear receptor subfamily 1 group I member 2 (Homo sapiens) (UniProt O75469). Description: ATG_PXR_TRANS: Attagene TRANS-FACTORIAL HepG2 Assay for human Pregnane X Receptor (PXR) (AID 2283008). The procedure, abridged: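 Trans-factorial format: exogenous NR-Gal4 fusion activity, not endogenous factor, in transfected human HepG2 liver cells. After 24 h dosing, RNA isolated, reverse-transcribed, amplified and resolved by capillary electrophoresis; induction scored versus DMSO.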

The target of assay [4] is human RAR-related Orphan Receptor beta (RORb), RORB (gene 6096) (UniProt Q92753). Description: ATG_RORb_TRANS: Attagene TRANS-FACTORIAL HepG2 Assay for human RAR-related Orphan Receptor beta (RORb) (AID 2283010). In a few lines: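 Transfect HepG2 with multiple GAL4-UAS reporter transcription units; dose chemicals for 24 h; isolate RNA, reverse-transcribe and PCR-amplify reporter sequences; label, digest and resolve fragments by capillary electrophoresis; fit increases relative to DMSO.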

Read-out in assay [5]: Intercellular Adhesion Molecule 1 (ICAM1), ICAM1 (gene 3383)
Description: BSK_3C_ICAM1: BioMAP Diversity Plus: 3C Assay for Intercellular Adhesion Molecule 1 (ICAM1) Biomarker Activity (AID 2283003; active means hit-call score of the fitted dose curve at least 0.9, where 1 is the maximum; inactive means score below 0.9). The following applies: primary human endothelial cells (HUVEC); actives raise or lower the signal. The procedure, abridged:
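Chemicals are dosed onto primary human umbilical vein endothelium (3C system). After 24 h, ICAM-1 is measured by ELISA, and responses are fitted bidirectionally relative to DMSO.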

Assay [6] in a line: BSK_3C_Proliferation: Cell Proliferation Assessment in the BioMAP Diversity Plus: 3C Assay (AID 2283006; active means hit-call score of the fitted dose curve at least 0.9, where 1 is the maximum; inactive means score below 0.9;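 on AC50: potency may reflect either rise or fall in cell number versus DMSO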). The following applies: primary human endothelial cells (HUVEC). In a few lines: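 Cells (human umbilical vein endothelial, sub-confluent) receive test chemical; after 48 h they are fixed in 10% trichloroacetic acid, stained with 0.1% SRB and read at 560 nm. Activity is referenced to DMSO, fitting increases and decreases.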

The target in assay [7] is Peroxisome proliferator-activated receptor gamma (Homo sapiens) (UniProt P37231). Kind of assay: ATG_PPARg_TRANS: Attagene TRANS-FACTORIAL HepG2 Assay for human Peroxisome Proliferator-activated Receptor-gamma (PPARg) (AID 2283007). The procedure, abridged: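 Read-out: reporter mRNA induction, detected by fluorescence after RT-PCR and capillary electrophoresis. Transiently transfected human HepG2 liver cells carrying a chimeric NR-Gal4 construct were dosed for 24 h; activity was fitted upward relative to DMSO.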

Assay [8] has as its target human Retinoic Acid Receptor beta (RARb), RARB (gene 5915) (UniProt P10826). Description: ATG_RARb_TRANS: Attagene TRANS-FACTORIAL HepG2 Assay for human Retinoic Acid Receptor beta (AID 2283004). The procedure, abridged:
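HepG2, transient MRTU transfection, NR–Gal4 chimera, 24 h treatment; RT-PCR plus CE fluorescence detection of reporter mRNA; gain of signal vs DMSO.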

Assay [9] deals with Retinoic acid receptor alpha (Homo sapiens) (UniProt P10276). Kind of assay: ATG_RARa_TRANS: Attagene TRANS-FACTORIAL HepG2 Assay for human Retinoic Acid Receptor alpha (RARa) (AID 2283005). The procedure, abridged: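 HepG2 transiently transfected with multiplex GAL4-UAS reporter units including a human RARa–GAL4 chimera; 24 h compound exposure. Reporter mRNA quantified by RT-PCR, 6-FAM labeling and capillary electrophoresis; gain of signal versus DMSO.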

For assay [10], the target named is human Retinoic Acid Receptor gamma (RARg), RARG (gene 5916) (UniProt P13631). Kind of assay: ATG_RARg_TRANS: Attagene TRANS-FACTORIAL HepG2 Assay for human Retinoic Acid Receptor gamma (RARg) (AID 2283009). The procedure, abridged: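 TRANS format measured activity of exogenous NR-GAL4 fusion (RARg) in transfected HepG2 liver cells after 24 h dosing. Induced reporter RNA was detected by RT-PCR/capillary electrophoresis fluorescence, analysed in the positive direction against DMSO.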

Molecules are shown by their SMILES. Results filed as inconclusive are left out. The source made the active and inactive calls. How the source made its calls, unless noted: active means hit-call score of the fitted dose curve at least 0.9, where 1 is the maximum; inconclusive means response in the unintended direction; inactive means score below 0.9.

Peroxisome proliferator-activated receptor gamma (Homo sapiens), sequence (P37231 whole entry, looked up, the tested form may be a part): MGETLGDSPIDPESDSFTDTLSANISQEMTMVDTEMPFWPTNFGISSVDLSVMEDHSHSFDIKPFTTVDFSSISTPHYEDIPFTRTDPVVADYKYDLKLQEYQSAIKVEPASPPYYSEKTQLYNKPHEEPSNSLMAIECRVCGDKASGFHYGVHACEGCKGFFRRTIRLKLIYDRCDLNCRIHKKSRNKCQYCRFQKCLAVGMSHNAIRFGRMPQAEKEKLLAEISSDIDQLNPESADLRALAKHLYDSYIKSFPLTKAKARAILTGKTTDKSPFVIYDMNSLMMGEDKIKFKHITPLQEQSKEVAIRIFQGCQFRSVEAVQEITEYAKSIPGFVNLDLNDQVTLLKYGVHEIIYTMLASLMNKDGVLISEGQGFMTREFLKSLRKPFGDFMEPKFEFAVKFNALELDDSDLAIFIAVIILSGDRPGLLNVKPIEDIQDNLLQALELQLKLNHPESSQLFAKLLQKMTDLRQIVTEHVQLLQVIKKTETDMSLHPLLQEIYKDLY
Retinoic acid receptor alpha (Homo sapiens), sequence (P10276 whole entry, looked up, the tested form may be a part): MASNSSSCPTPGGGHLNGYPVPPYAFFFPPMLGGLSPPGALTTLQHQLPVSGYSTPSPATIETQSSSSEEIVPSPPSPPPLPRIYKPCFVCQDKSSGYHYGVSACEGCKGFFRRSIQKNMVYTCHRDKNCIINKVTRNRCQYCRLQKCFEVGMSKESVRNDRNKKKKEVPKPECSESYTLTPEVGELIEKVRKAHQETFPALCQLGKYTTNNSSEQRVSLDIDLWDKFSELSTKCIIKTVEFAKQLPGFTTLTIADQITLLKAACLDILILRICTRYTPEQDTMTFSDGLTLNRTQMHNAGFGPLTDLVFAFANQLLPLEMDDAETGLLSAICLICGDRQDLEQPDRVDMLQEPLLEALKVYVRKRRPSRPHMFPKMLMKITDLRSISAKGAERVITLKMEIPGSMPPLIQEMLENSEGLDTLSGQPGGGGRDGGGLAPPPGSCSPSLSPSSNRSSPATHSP
human Retinoic Acid Receptor gamma (RARg), RARG (gene 5916), sequence (P13631 whole entry, looked up, the tested form may be a part): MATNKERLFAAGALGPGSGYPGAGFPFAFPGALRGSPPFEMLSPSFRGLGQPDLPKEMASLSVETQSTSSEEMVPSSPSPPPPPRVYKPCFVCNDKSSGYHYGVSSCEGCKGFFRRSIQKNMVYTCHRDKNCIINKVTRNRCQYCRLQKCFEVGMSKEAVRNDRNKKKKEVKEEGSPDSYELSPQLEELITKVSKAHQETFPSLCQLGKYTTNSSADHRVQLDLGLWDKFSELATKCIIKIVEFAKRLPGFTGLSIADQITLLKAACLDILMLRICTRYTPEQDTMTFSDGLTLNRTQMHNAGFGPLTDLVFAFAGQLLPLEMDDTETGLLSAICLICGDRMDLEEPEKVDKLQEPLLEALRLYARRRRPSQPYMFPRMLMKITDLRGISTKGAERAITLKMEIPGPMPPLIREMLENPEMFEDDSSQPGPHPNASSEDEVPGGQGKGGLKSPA
human Peroxisome Proliferator-activated Receptor delta (PPARd), PPARD (gene 5467), sequence (Q03181 whole entry, looked up, the tested form may be a part): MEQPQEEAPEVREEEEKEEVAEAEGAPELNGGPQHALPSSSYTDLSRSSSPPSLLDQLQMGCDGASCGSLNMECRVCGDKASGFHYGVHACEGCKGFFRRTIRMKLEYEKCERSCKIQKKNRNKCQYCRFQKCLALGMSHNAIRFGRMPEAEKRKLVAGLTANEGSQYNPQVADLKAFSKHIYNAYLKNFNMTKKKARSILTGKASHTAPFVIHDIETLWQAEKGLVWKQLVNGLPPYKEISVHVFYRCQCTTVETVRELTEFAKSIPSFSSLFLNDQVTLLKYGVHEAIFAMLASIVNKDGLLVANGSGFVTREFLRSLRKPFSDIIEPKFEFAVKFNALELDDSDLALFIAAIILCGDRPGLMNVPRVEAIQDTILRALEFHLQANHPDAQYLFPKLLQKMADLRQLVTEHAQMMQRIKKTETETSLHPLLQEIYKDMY
Nuclear receptor subfamily 1 group I member 2 (Homo sapiens), sequence (O75469 whole entry, looked up, the tested form may be a part): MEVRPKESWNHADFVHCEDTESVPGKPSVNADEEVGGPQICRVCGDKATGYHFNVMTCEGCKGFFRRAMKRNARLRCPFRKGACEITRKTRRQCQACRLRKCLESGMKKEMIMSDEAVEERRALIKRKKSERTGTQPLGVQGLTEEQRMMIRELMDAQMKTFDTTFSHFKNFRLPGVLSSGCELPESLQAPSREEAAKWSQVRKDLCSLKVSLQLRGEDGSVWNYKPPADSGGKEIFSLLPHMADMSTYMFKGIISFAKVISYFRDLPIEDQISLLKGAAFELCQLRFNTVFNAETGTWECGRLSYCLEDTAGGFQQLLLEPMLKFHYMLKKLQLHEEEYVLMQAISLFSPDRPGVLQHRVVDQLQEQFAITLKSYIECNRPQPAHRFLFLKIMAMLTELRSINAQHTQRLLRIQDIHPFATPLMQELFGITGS
human Retinoic Acid Receptor beta (RARb), RARB (gene 5915), sequence (P10826 whole entry, looked up, the tested form may be a part): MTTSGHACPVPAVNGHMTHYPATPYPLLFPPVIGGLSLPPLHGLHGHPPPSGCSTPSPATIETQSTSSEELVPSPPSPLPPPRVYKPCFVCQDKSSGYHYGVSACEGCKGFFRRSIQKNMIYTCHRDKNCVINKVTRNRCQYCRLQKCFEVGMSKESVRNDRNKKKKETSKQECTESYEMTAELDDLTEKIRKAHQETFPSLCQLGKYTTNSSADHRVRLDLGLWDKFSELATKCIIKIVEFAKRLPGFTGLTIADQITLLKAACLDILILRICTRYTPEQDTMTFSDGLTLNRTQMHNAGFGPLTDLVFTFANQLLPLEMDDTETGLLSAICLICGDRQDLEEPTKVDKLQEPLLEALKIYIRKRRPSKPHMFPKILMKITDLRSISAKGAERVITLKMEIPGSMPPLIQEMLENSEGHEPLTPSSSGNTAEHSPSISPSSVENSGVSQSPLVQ
human Peroxisome Proliferator-activated Receptor alpha (PPARa), PPARA (gene 5465), sequence (Q07869 whole entry, looked up): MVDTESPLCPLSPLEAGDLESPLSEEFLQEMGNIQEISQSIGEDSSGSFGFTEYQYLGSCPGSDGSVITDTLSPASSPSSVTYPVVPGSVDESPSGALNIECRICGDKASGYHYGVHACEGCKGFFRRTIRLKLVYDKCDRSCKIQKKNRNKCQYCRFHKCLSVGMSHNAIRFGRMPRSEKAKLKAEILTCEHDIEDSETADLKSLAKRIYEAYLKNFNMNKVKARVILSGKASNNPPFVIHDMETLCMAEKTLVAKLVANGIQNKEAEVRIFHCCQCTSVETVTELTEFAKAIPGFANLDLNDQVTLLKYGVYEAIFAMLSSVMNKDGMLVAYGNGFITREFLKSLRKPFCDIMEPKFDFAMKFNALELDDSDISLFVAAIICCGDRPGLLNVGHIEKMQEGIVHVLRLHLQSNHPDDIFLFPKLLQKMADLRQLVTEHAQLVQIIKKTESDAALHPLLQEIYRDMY
human RAR-related Orphan Receptor beta (RORb), RORB (gene 6096), sequence (Q92753 whole entry, looked up, the tested form may be a part): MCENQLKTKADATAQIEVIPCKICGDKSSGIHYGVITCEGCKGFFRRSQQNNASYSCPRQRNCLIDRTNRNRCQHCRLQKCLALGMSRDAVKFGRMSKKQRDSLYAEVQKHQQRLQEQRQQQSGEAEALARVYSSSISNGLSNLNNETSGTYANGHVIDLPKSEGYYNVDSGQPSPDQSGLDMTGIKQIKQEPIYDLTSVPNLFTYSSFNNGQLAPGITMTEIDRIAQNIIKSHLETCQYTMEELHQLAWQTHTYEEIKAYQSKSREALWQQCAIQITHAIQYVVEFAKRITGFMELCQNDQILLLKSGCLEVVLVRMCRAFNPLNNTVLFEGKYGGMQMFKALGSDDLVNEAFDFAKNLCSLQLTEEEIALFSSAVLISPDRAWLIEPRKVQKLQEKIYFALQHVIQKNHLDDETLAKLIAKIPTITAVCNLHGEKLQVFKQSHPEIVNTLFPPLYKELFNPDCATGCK

Turning to `O=C(O)COCCN1CCN(C(c2ccccc2)c2ccc(Cl)cc2)CC1` (centres undefined), the result in [1], in [2] and in [3] was inactive.
On to `O=c1[nH]nnc2ccccc12`, for which the compound was classed as inactive in assay [1], in assay [2] and in assay [3].
For `CC(O)C(C)O` (centres undefined), the call in assay [1], in assay [2], in assay [3] and in assay [4] was inactive.
On to `O=C(O)C[C@H](O)C[C@H](O)/C=C/c1c(C2CC2)nc2ccccc2c1-c1ccc(F)cc1`, for which the call in [1], in assay [5], in assay [3] and in assay [4] was inactive. Further, the AC50 in assay [6] is 1.95 µM (active); in assay [7] it was 20.2 µM (active).
`c1cc(C(c2ccc(OCC3CO3)cc2)c2ccc(OCC3CO3)cc2)ccc1OCC1CO1` (centres undefined): the outcome in [1], in [2] and in assay [3] was inactive.
As for `C=C[C@@H](C)CCC=C(C)C`, the outcome in [1], in assay [2], in assay [3] and in assay [4] was inactive.
As for `CC(C)=CCO`, the outcome in assay [1], in assay [2], in assay [3] and in [4] was inactive.
For the compound `CC(C)(C)C(=O)c1ccccc1`, the result in assay [1], in [2], in [3] and in assay [4] was inactive.
Turning to `CC(C)c1ccc(C(C)C)cc1`, the call in assay [1], in assay [3] and in [4] was inactive. Moreover, in assay [5], the AC50 was 35.8 µM (active).
With `CCCCCCCCCCCCSC`, the compound was classed as inactive in assay [1], in assay [2] and in [3].
As for `C=CCOC(=O)CCC1CCCCC1`, the call in assay [1], in assay [5], in assay [7] and in [3] was inactive.
Regarding `COc1cc2ncnc(Nc3cccc(Cl)c3)c2cc1OC`, the outcome in assay [1], in [2] and in [3] was inactive.
With `C=C[Si](OCC)(OCC)OCC`, the compound was classed as inactive in assay [1] and in assay [5]. Moreover, the concentration at half-maximal activity (AC50) in [3] was 2.2 µM (active).
`Clc1sc(Cl)c(Cl)c1Cl`: the compound was called inactive in [1], in assay [2] and in assay [3].
For the compound `Sc1nc(S)nc(S)n1`, the result in assay [1], in assay [2], in [3] and in assay [4] was inactive.
Regarding `CCCCOCCOCCOCCOCCO`, the outcome in assay [1], in assay [2] and in assay [4] was inactive.
For `CC1(C)[C@@H]2CC[C@@]1(C)[C@H](O)C2`, the compound was classed as inactive in [1], in assay [2] and in assay [3].
Regarding `Cc1ncc([N+](=O)[O-])n1C`, the outcome in [1], in [2], in [3] and in [4] was inactive.
Consider `CCCCNC(=O)NS(=O)(=O)c1ccc(C)cc1`, for which the compound was called inactive in [1], in assay [2], in assay [3] and in assay [4].
`CCCCCCCCC=O`: in assay [1], the half-maximal activity concentration (AC50) is 100 µM (active). The outcome in assay [5] and in assay [4] was inactive.
Take `COCCOCCOCCOCCOCCO`: the call in assay [1], in assay [2] and in assay [4] was inactive.
Consider `O=C(O)c1cn(C2CC2)c2cc(N3CCNCC3)c(F)cc2c1=O`, for which the result in assay [1], in [5], in assay [7] and in assay [3] was inactive.
For `CCCCCCCCCCCCN(CCCCCCCCCCCC)CCCCCCCCCCCC`, the compound was classed as inactive in assay [1], in assay [2], in assay [3] and in [4].
As for `CCc1c(C)cc(N)c(CC)c1N`, the compound was classed as inactive in assay [1], in assay [5], in assay [6] and in assay [7]. In addition, in assay [3], the AC50 is 100 µM (active).
As for `CCN(CC)c1ccc(C(=C2C=CC(=[N+](CC)CC)C=C2)c2ccc(S(=O)(=O)O)cc2S(=O)(=O)[O-])cc1`, the compound was called inactive in assay [1], in assay [2], in assay [3] and in assay [4].
As for `Nc1cc([N+](=O)[O-])ccc1Cl`, the compound was called inactive in assay [1], in [5] and in [3]. The concentration at half-maximal activity (AC50) in assay [7] was 49.8 µM (active).
On to `O=S(=O)(O)c1ccc(O)c2ncccc12`, for which the call in assay [1], in assay [2], in [3] and in [4] was inactive.
In the case of `CCO[Si](CCCS)(OCC)OCC`, the call in assay [1], in assay [2], in assay [3] and in assay [4] was inactive.
As for `OC1OC[C@@H](O)[C@H](O)[C@H]1O` (some centres undefined), the call in assay [1], in assay [5], in assay [7] and in [4] was inactive.
For `CCC(O)CO` (centres undefined), the result in [1], in [2] and in assay [3] was inactive.
Turning to `OC[C@H]1O[C@H](O[C@]2(CCl)O[C@H](CCl)[C@@H](O)[C@@H]2O)[C@H](O)[C@@H](O)[C@H]1Cl`, the call in assay [1], in assay [5], in assay [6] and in [3] was inactive.
For `O=C1c2ccccc2C(=O)N1SC1CCCCC1`, the compound was classed as inactive in assay [1], in assay [2] and in [3].
With `CCC(C(=O)NC(N)=O)c1ccccc1` (centres undefined), the outcome in assay [1], in [2] and in assay [3] was inactive.
For `CCCCCCCCCC=O`, the AC50 was 29.6 µM (active) in assay [1] and 45.4 µM (active) in assay [7]. Moreover, the result in assay [5] was inactive.
Take `CC(C)CCCCCCCOC(=O)c1ccc(C(=O)OCCCCCCCC(C)C)c(C(=O)OCCCCCCCC(C)C)c1`: the call in assay [1], in [7], in assay [3] and in assay [4] was inactive.
For the compound `CCc1ccc(C=O)cc1`, the call in assay [1], in assay [7], in assay [3] and in [4] was inactive.
On to `CCCCCCCCCCCCCCCC(=O)O`, for which, in assay [1], the half-maximal activity concentration (AC50) is 26.5 µM (active). Moreover, the outcome in assay [8], in assay [9], in assay [7] and in [4] was inactive.
Turning to `NCCCCCCN`, the outcome in assay [1], in assay [8], in assay [7], in assay [3] and in assay [10] was inactive.
In the case of `O=C1O[C@@H]2[C@@H](O)[C@H](O)O[C@@H]2[C@H]1O`, the call in assay [1], in assay [7] and in assay [3] was inactive.
Regarding `C=CC(=O)OCCOCCOCC`, the outcome in assay [1], in [8], in assay [9], in assay [10] and in assay [4] was inactive. In addition, the AC50 in assay [7] was 17 µM (active); in assay [3], 40 µM (active).
Take `O=C(O)CCCCCCCC(=O)O`: the compound was classed as inactive in [1], in assay [8], in [9] and in assay [10].
On to `CC(C)=CCC[C@H](C)CC=O`, for which the compound was called inactive in assay [1], in assay [7] and in [3].
Take `CCC(C)CCCC(C)(C)O` (centres undefined): the compound was classed as inactive in [1], in assay [8], in [3], in assay [10] and in [4].
Take `COc1ccc(OC)c(OC)c1`: the call in [1], in assay [7] and in assay [3] was inactive.
On to `CC(C)C[C@H]1C(=O)N2CCC[C@H]2[C@]2(O)O[C@](NC(=O)[C@@H]3C=C4c5cccc6[nH]c(Br)c(c56)C[C@H]4N(C)C3)(C(C)C)C(=O)N12`, for which the result in assay [1], in assay [8] and in assay [10] was inactive. Also, in assay [3], the concentration at half-maximal activity (AC50) was 0.505 µM (active).
In the case of `Cc1ccc(C(C)C)cc1O`, the compound was classed as inactive in assay [1], in [7], in assay [3] and in assay [4].
Turning to `C=C(C)C(=O)Nc1ccc(Cl)c(Cl)c1`, the result in [1] and in assay [4] was inactive. Besides, the AC50 in assay [7] was 18.4 µM (active); in assay [3], 7.08 µM (active).

What is called AC50 is the concentration giving half of the maximal activity seen.
